Results filed as inconclusive are left out. Activity calls are given as the source filed them. How the source made its calls, unless noted: active means hit-call score of the fitted dose curve at least 0.9, where 1 is the maximum; inactive means score below 0.9.
Legend:
[1] = target: Transcription factor Sp1 (Homo sapiens) (UniProt P08047); test: ATG_Sp1_CIS: Attagene CIS-FACTORIAL HepG2 Assay for human Specificity Protein 1 (Sp1) (AID 2282961); details: HepG2 Sp1 cis-reporter transcription, actives raise or lower the signal
Summary of the method: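 Endpoint reflects endogenous Sp1 transcriptional activity, not an exogenous fusion protein: HepG2 cells with transfected cis-regulated reporters, 24 h dosing, RT-PCR/capillary electrophoresis mRNA read-out, DMSO-normalised bidirectional fit.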

[2] = ATG_SREBP_CIS: Attagene CIS-FACTORIAL HepG2 Assay for human Sterol Regulatory Element Binding (SREBP) (AID 2282962); details: HepG2 Attagene cis-factorial SREBP reporter, mRNA; actives raise or lower the signal
Summary of the method: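 Transfected HepG2 (cis-regulated reporter library, endogenous TFs) → compound 24 h → total RNA → oligo(dT) RT → reporter-specific PCR → FAM primer extension, HpaI cut → CE fluorescence. Fit bidirectional vs DMSO.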

[3] = ATG_TA_CIS: Attagene CIS-FACTORIAL HepG2 Assay for human TA Basal Promoter (AID 2282964); details: HepG2 Attagene CIS-factorial TA basal promoter reporter; actives raise or lower the signal
Summary of the method: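 Background internal-marker endpoint from a 52-component HepG2 cis-reporter panel. Cells treated 24 h; reporter transcripts quantified via RT-PCR and CE fluorescence against DMSO baseline.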

[4] = ATG_TAL_CIS: Attagene CIS-FACTORIAL HepG2 Assay for human TAL Basal Promoter (AID 2282966); details: HepG2 Attagene cis-factorial TAL promoter reporter; actives raise or lower the signal;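 further: background control endpoint measuring basal TAL promoter reporter mRNA not a specific factor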
Summary of the method: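 HepG2 cells were transiently transfected with promoter-driven multiplexed reporter units and dosed for 24 h. Reporter mRNA was measured by RT-PCR with capillary electrophoresis fluorescence; bidirectional fits used DMSO as baseline, serving as a background control.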

[5] = ATG_TGFb_CIS: Attagene CIS-FACTORIAL HepG2 Assay for human Transforming Growth Factor (TGF) (AID 2282967); details: HepG2 Attagene CIS TGFb reporter, mRNA transcription; actives raise or lower the signal
Summary of the method: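 Liver HepG2 line, cis-factorial reporter panel, 24 h dosing. Quantitation: RT-PCR products labeled with 6-FAM, cut with HpaI, resolved by capillary electrophoresis; DMSO-referenced bidirectional analysis.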

[6] = target: Nuclear receptor subfamily 1 group I member 3 (Homo sapiens) (UniProt Q14994); test: ATG_CAR_TRANS: Attagene TRANS-FACTORIAL HepG2 Assay for human Constitutive Androstane Receptor (CAR) (AID 2282969; active means hit-call score of the fitted dose curve at least 0.9, where 1 is the maximum;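 further: activators raise reporter mRNA above DMSO so AC50 marks induction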); details: HepG2 Attagene TRANS-FACTORIAL CAR reporter
Summary of the method: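 HepG2 cells transiently transfected with multiplexed GAL4-UAS reporter units expressing chimeric NR-Gal4 proteins; compound exposure 24 h. Reporter mRNA measured by RT-PCR, 6-FAM labelling, HpaI digestion and capillary electrophoresis; gain-of-signal fitted against DMSO baseline.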

[7] = ATG_TCF_b_cat_CIS: Attagene CIS-FACTORIAL HepG2 Assay for human T-Cell-Factor with beta-catenin (TCF/b-cat) (AID 2282965); details: HepG2 TCF/beta-catenin cis-reporter transcription, actives raise or lower the signal
Summary of the method: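 HepG2 cells transiently transfected with multiple cis-promoter-regulated reporter transcription units, so endogenous transcription factor activity is measured. Reporter mRNA read 24 hours after dosing by RT-PCR, fluorescent labelling and capillary electrophoresis; bidirectional fitting against DMSO.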

[8] = target: Estrogen receptor (Homo sapiens) (UniProt P03372); test: ATG_ERa_TRANS: Attagene TRANS-FACTORIAL HepG2 Assay for human Estrogen Receptor alpha (ERa) (AID 2282970; active means hit-call score of the fitted dose curve at least 0.9, where 1 is the maximum); details: HepG2 Attagene TRANS ERa GAL4 reporter, mRNA
Summary of the method: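 HepG2 cells transiently transfected with multiplexed GAL4-UAS reporter units; ERa activity read via exogenous chimeric NR-Gal4 protein. After 24 hour compound exposure, reporter mRNA measured by RT-PCR with 6-FAM labelling and capillary electrophoresis; gain-of-signal fitted relative to DMSO.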

[9] = ATG_VDRE_CIS: Attagene CIS-FACTORIAL HepG2 Assay for human Vitamin D Receptor Element (VDRE) (AID 2282968); details: HepG2 VDRE cis-reporter transcription, actives raise or lower the signal
Summary of the method: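 RT-PCR/CE readout of reporter mRNA; HepG2, transient transfection, 24 h dosing; DMSO baseline; bidirectional analysis.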

[10] = target: Signal transducer and activator of transcription 3 (Homo sapiens) (UniProt P40763); test: ATG_STAT3_CIS: Attagene CIS-FACTORIAL HepG2 Assay for human Signal Transducer and Activator of Transcription 3 (STAT3) (AID 2282963); details: HepG2, Attagene cis-factorial STAT3 reporter transcription; actives raise or lower the signal
Summary of the method: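 Transcript-level reporter assay. HepG2 transient MRTU transfection, 24 h exposure, fluorescence detection after RT-PCR and CE; DMSO baseline.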

Measured: AC50

Chain of Transcription factor Sp1 (Homo sapiens) (P08047 whole entry, looked up, the tested form may be a part): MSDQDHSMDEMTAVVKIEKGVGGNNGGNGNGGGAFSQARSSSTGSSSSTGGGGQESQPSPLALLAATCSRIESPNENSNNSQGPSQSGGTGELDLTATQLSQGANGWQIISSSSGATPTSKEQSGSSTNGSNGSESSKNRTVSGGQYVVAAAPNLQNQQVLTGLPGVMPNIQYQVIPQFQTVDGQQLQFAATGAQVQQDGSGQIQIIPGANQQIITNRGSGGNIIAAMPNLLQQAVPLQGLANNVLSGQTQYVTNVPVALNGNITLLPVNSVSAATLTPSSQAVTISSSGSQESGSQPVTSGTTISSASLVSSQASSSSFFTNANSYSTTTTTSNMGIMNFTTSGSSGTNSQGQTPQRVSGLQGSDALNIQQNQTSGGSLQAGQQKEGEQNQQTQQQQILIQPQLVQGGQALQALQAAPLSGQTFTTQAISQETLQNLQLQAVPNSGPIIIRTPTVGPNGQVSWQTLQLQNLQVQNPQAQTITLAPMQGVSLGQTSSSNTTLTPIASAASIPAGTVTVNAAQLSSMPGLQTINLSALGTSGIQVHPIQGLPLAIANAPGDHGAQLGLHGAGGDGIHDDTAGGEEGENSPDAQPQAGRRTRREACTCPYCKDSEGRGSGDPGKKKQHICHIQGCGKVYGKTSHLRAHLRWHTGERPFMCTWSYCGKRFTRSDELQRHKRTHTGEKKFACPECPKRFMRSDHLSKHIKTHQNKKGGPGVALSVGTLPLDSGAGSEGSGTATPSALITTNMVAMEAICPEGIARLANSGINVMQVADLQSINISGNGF
Chain of Estrogen receptor (Homo sapiens) (P03372 whole entry, looked up, the tested form may be a part): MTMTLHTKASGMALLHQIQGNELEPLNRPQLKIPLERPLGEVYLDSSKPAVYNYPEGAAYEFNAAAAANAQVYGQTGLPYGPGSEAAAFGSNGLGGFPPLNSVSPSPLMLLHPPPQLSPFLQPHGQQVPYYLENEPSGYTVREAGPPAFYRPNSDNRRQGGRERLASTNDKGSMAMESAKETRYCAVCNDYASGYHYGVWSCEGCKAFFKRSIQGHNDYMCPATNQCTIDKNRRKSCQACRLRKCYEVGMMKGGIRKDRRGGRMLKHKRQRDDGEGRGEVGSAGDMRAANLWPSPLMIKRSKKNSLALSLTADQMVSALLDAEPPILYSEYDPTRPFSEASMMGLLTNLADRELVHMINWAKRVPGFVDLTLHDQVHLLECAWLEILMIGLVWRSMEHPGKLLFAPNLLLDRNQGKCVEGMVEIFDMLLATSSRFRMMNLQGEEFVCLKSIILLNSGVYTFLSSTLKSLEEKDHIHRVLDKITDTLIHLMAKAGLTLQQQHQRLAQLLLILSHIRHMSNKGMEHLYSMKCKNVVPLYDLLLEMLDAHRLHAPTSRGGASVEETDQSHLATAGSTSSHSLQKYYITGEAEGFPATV
Chain of Nuclear receptor subfamily 1 group I member 3 (Homo sapiens) (Q14994 whole entry, looked up, the tested form may be a part): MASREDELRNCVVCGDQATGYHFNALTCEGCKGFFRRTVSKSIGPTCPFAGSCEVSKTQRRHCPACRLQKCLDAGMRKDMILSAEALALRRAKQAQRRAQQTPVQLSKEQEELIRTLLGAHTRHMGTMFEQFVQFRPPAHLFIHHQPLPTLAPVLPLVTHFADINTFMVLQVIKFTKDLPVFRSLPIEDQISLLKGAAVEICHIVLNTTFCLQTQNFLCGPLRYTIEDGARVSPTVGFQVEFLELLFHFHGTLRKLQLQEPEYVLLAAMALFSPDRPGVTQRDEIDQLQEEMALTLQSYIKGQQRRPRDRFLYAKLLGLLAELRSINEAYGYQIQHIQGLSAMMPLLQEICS
Chain of Signal transducer and activator of transcription 3 (Homo sapiens) (P40763 whole entry, looked up): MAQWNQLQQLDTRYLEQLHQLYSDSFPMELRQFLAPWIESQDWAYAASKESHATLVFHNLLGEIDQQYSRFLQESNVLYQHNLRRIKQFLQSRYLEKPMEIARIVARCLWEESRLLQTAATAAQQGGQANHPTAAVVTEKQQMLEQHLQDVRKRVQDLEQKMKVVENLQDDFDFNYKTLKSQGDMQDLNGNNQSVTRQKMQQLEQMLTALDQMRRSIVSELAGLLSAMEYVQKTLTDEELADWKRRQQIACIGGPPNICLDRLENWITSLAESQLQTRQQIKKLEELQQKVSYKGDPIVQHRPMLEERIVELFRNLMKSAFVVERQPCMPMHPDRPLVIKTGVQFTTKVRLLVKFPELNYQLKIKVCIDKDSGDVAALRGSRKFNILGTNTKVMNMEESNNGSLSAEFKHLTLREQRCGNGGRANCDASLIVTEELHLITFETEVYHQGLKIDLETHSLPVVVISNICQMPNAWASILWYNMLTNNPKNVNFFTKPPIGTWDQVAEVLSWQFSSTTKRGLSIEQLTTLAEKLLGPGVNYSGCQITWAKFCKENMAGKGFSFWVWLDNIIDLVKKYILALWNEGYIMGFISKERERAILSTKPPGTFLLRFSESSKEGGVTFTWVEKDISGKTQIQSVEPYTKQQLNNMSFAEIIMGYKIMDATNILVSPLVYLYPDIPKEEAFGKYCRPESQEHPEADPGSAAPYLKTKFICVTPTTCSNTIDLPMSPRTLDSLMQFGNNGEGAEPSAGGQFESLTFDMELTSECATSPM

C=CCc1ccc(OC)cc1
inactive: [1] | [2] | [3] | [4] | [5] | [6]

O=S(=O)(c1ccc(Cl)cc1)c1ccc(Cl)cc1
inactive: [1] | [2] | [3] | [7] | [4] | [5] | [6] | [8]

O=C(c1ccccc1)C(Cl)Cl
active: [1] 25.2 µM | [2] 26.4 µM | [7] 25 µM | [9] 7.69 µM
inactive: [3] | [4] | [5] | [8]

COc1cccc(C=O)c1
inactive: [1] | [2] | [3] | [7] | [4] | [9] | [6]

COS(=O)(=O)c1ccc(C)cc1
inactive: [1] | [2] | [3] | [7] | [4] | [5] | [9] | [8]

Oc1c(I)cc(I)cc1I
active: [3] 55.8 µM | [4] 76.1 µM | [9] 19 µM
inactive: [1] | [2] | [8]

CC(=[OH+])/C=C(/C)[O-].CC(=[OH+])/C=C(/C)[O-].CC(=[OH+])/C=C(/C)[O-].[Al]
inactive: [1] | [2] | [3] | [4]

CCCCP(CCCC)CCCC
inactive: [1] | [2] | [3] | [7] | [8]

O=C(OC1CCCCC1)c1ccccc1C(=O)OC1CCCCC1
inactive: [1] | [2] | [7] | [4]
active: [3] 29.1 µM | [5] 62.1 µM | [8] 3.1 µM

CC(C#N)CCC#N (stereo not given)
inactive: [1] | [2] | [3] | [7] | [5] | [9]

CCC[CH2][Sn]([CH2]CCC)([CH2]CCC)[O]C(=O)c1ccccc1
inactive: [1] | [2] | [3] | [4] | [5]
active: [9] 0.137 µM | [8] 0.774 µM

CC1(C)Cc2cccc(O)c2O1
inactive: [1] | [2] | [3] | [7] | [4] | [5] | [9] | [8]

COP(=O)(OC)OC
inactive: [1] | [2] | [3] | [7] | [4] | [5] | [9] | [6] | [8]

CC(Br)C(=O)O (stereo not given)
inactive: [1] | [2] | [3] | [7] | [5] | [9] | [6] | [8]

ClCCBr
inactive: [1] | [2] | [3] | [7] | [5] | [6] | [8]

CC(C)c1ccc(CO)cc1
active: [9] 36.2 µM | [8] 60.1 µM
inactive: [1] | [2] | [3] | [4] | [5]

[O-][Cl+2]([O-])O
inactive: [1] | [2] | [3] | [7] | [4] | [5] | [9] | [6]

N#Cc1ccccn1
inactive: [1] | [2] | [3] | [4] | [5] | [6]

C[C@@H](Oc1ccc(Cl)cc1Cl)C(=O)O
inactive: [1] | [2] | [3] | [7] | [5]

N#CCCO
inactive: [1] | [2] | [3] | [7] | [4] | [5] | [8]

CC(C)C1CCC(Cc2ccc(Cl)cc2)C1(O)Cn1cncn1 (stereo not given)
active: [9] 4.62 µM
inactive: [1] | [2] | [3] | [7] | [4] | [5] | [6] | [8]

Clc1nc(Cl)nc(Cl)n1
inactive: [1] | [2] | [3] | [7] | [4] | [5] | [9] | [8]

Cl/C=C/Cl
inactive: [1] | [2] | [3] | [7] | [5]

COP(=O)(OC)O/C(=C\Cl)c1cc(Cl)c(Cl)cc1Cl
active: [2] 26.9 µM | [3] 73.4 µM | [4] 100 µM | [8] 5.86 µM
inactive: [1] | [5]

Cc1ccccc1C(=O)Nc1cccc(OC(C)C)c1
inactive: [1] | [2] | [3] | [4] | [5]

O=C(NCO)NCO
inactive: [1] | [2] | [3] | [4] | [5] | [8]

c1ccc(N=NNc2ccccc2)cc1
active: [1] 153 µM | [2] 136 µM | [9] 28.4 µM | [8] 27.1 µM
inactive: [3] | [7] | [4] | [5] | [6]

Nc1ccc(N=Nc2ccc(-c3ccc(N=Nc4c(S(=O)(=O)O)cc5cc(S(=O)(=O)O)c(N=Nc6ccccc6)c(O)c5c4N)cc3)cc2)c(N)c1
active: [8] 19.9 µM
inactive: [1] | [2] | [10] | [3] | [9] | [6]

O=P(O)(O)CN(CP(=O)(O)O)CP(=O)(O)O
inactive: [1] | [2] | [3] | [7] | [5] | [9] | [8]

Cc1ccc(N)cc1Cl
inactive: [1] | [2] | [3] | [7] | [4] | [5] | [9] | [6] | [8]

CC(C)(C)c1cc(O)ccc1O
inactive: [1] | [2] | [4]
active: [3] 138 µM | [8] 33.6 µM

O=C/C=C/c1ccccc1
active: [9] 45.5 µM | [8] 27.8 µM
inactive: [1] | [2] | [3] | [7] | [4] | [5] | [6]

NNC(=S)NN
inactive: [1] | [2] | [3] | [7] | [4] | [5] | [9] | [8]

C(=NC1CCCCC1)=NC1CCCCC1
active: [2] 17.2 µM | [9] 3.69 µM
inactive: [1] | [3] | [7] | [5] | [8]

Nc1ccc(-c2ccc(N)c(Cl)c2)cc1Cl
active: [7] 4.63 µM | [9] 37.6 µM | [8] 2.04 µM
inactive: [1] | [2] | [3] | [4] | [5]
